Screens: PubChem, National Center for Advancing Translational Sciences (NCATS)
TGFb inhibitor: qHTS for Inhibitors of TGF-b; 410,000 tested, 1.2% active; Potency, µM (series often up to 46.1 µM), without a hit: top-dose activity, negative = inhibition, most hits filed as inhibitors; HepG2 CAGA-GFP TGF-b/SMAD3 reporter, GFP fluorescence, 18 h; TGF-beta stimulated, 500 pg/mL final; AID 588855, 2011; note: potency is the fitted concentration of half-maximal effect; % is set by controls: 0 for no effect and ±100 for the full control effect; nearly all actives have a fitted effect of over 65% in size
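HEPG2 CAGA-GFP reporter cells (1000/well, DMEM with 1% FBS) received compounds, then recombinant TGF-beta at 500 pg/mL final for 18 hours at 37 degrees C. Per-cell GFP summed per well was normalised to unstimulated and stimulated DMSO controls before curve fitting.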
IL-1B inflam inh: qHTS for Inhibitors of Inflammasome Signaling: IL-1-beta AlphaLISA Primary Screen. THP-1 LPS/ATP IL-1B secretion, AlphaLISA, 16 h; stronger effect = lower value. activity change, % at 57.5 µM. 360,000 tested, 4.7% active; in the data active = activity change below about -50%; inconclusive = mostly about -30% to -49%; note: % is set by controls: 0 for no effect and ±100 for the full control effect
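Secreted IL-1B measured by AlphaLISA bead assay after 16 h compound exposure of THP-1 cells; compounds (final up to 57.5 uM) added 1 h before LPS (250 ng/mL) and ATP (1.25 mM) stimulation; lower signal means less secretion.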
S2 tox: Viability Counterscreen for Primary qHTS for Inhibitors of ATXN expression; Potency, µM (doses to about 56.7 µM), hits mostly cytotoxic; AID 651635, 2014; 400,000 tested, 0.49% active; S2 cells (HEK-293 line with an ATXN2-luciferase reporter) viability, CellTiter-Fluor protease fluorescence, 24 h; note: potency is the fitted concentration of half-maximal effect; nearly all actives have a fitted effect of over 40% in size
HepG2 tox: qHTS for Inhibitors of TGF-b: Cytotox Counterscreen | HepG2 CAGA-GFP viability, ATP luminescence, 18 h | 410,000 tested, 0.76% active | AID 588856, 2011 | Potency, µM (doses to about 46.1 µM), without a hit: at the highest dose activity change, negative = cytotoxicity, most hits filed as cytotoxic; note: potency is the fitted concentration of half-maximal effect
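CellTiter-Glo luminescence gave cytotoxicity after 18 hours at 37 degrees C. The cells were HepG2 CAGA-GFP in 1% FBS DMEM, stimulated with 500 pg/mL TGF-beta after compound addition. %Activity was normalised to no-cell wells (complete cell-killing) and DMSO (no toxicity), and curves were fitted and classified.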
ATXN2 expr inh: Primary qHTS for Inhibitors of ATXN expression | 360,000 tested, 0.72% active | AID 1745845, 2022 | HEK-293 ATXN2-luciferase reporter, luminescence, 24 h | Potency, µM (titrated, usually from 57 µM), for the others: top-dose activity change, negative = inhibition, hits mostly inhibitors; note: potency is the fitted concentration of half-maximal effect; % is set by controls: 0 for no effect and ±100 for the full control effect; nearly all actives have a fitted effect of over 55% in size
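ATXN2-luciferase reporter cells (luciferase flanked by upstream and downstream ATXN2 gene portions) were treated 24 h at 37 °C with compounds at up to 57 uM. SteadyGlo luminescence gave expression; GF-AFC fluorescence gave viability.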
* marks the source's active call; other numbers are inactive results; i = inactive; ? = inconclusive; / = no result given. Only some compounds are listed: those with a hit (about 5.7% of all), similar ones and a draw of the others. Unless noted, calls come from the whole dose curve; as a rule, active = well fitted curve in the direction sought with a large enough effect; inconclusive = small, poorly fitted or top-dose-only effect, or another doubt; inactive = no such curve, though single readings can be large; an effect the other way counts as inactive or inconclusive.

SMILES	TGFb inhibitor	IL-1B inflam inh	S2 tox	HepG2 tox	ATXN2 expr inh
Cc1ccnc(Nc2nc(-c3ccc(Cl)cc3)cs2)c1	-1.1%	4.7	i	-8.7%	31.3%
O=C(Nc1nnc(Cc2ccccc2)s1)C1CCN(C(=O)c2cccs2)CC1	-23.4%	/	/	-15.1%	/
CCCCOc1[nH]c2nc(-c3ccco3)n(Cc3ccco3)c(=N)c2c1C#N	?	-82.5*	i	-12.8%	2.2%
O=C(NN1C(=O)/C(=C/C=C/c2ccccc2)SC1=S)c1ccncc1	1.3%	-71.6*	i	-10.3%	20.3%
COc1ccc(CNC(=O)Cn2ccc3cc(S(=O)(=O)N4CCCCC4)ccc32)cc1OC	?	/	i	-3.0%	-15.1%
O=C1CCCc2[nH]c(=O)c(C(=O)NCc3ccccc3)cc21	4.5%	/	/	-24.4%	/
COc1cc(/C=N/NC(=O)c2cccc(N3CCCC3=O)c2)ccc1O	5.7%	-12.3	i	8.5%	41.6%
CCOC(=O)c1c(C)[nH]c(CCC(=O)NCc2cc(OC)c(OC)c(OC)c2)c1C	0.0%	/	/	-15.4%	/
COc1ccc(NC(=O)c2c(NCc3ccc(C)o3)sc3c2CCCCC3)c(OC)c1	?	/	?	-19.9%	-29.2%
COc1cc2c(cc1NC(=O)C(Cl)Cl)-c1ccc(NC(=O)C(Cl)Cl)cc1C2	4.47µM*	-97.2*	/	7.94µM*	-16.5%
COc1cccc(-c2ccnc(-n3ncc(C(=O)NCC(C)(C)CN(C)C)c3C)n2)c1	/	/	i	/	/
CN1CCN(Cc2nc3ccccc3c(=O)n2Cc2nc(-c3ccc([N+](=O)[O-])cc3)cs2)CC1	15.8µM*	-97.3*	?	11.2µM*	?
COc1ccc(OC)c(/C=C/c2c3ccccc3cc[n+]2C)c1	-7.8%	/	/	-9.2%	/
COc1cc2c(cc1OC)C(=O)N1[C@H]3c4cc(Cl)ccc4OC[C@@H]3[C@H](c3ccccc3)[C@]1(C)C(=O)N2	?	-50.1*	i	-30.8%	-13.9%
CCOC(=O)c1c(NC(C)=O)sc2c(OC)c(Br)ccc12	0.7%	-18.4	i	9.4%	-22.8%
COc1[nH]c(/N=C/c2ccco2)c(C#N)c1C#N	7.1%	/	/	-13.5%	/
CCN(CC)S(=O)(=O)c1ccc(N2CCc3cc(OC)c(OC)cc3C2)nc1	-4.3%	-90.8*	i	-14.2%	-29.4%
CCc1ccc(NC(=O)C(=O)NCC(c2cccnc2)N2CCN(Cc3ccccc3)CC2)cc1 (stereo unspecified)	2.6%	/	i	10.5%	3.1%
O=C(NC1CCc2ccccc21)c1cc(COc2cncc(Cl)c2)on1 (stereo unspecified)	0.0%	-61.8*	i	-3.2%	7.6%
CC[C@@H](C)[C@H](N)C(=O)NC[C@H]1O[C@@H](n2cnc3c(N)ncnc32)[C@H](O)[C@@H]1O	-4.2%	35.5	i	-4.1%	-0.8%
O=C(CCl)N(Cc1ccccc1)c1ccccc1	12.6µM*	-95.9*	i	12.6µM*	0.1%
O=C(/C=C/c1ccccc1)c1cc(Br)ccc(=O)c1O	15.8µM*	-58.6*	?	-15.9%	20µM*
CC(C)(C)Cc1c(-c2ccc(F)cc2)nc2ccc(Cl)cn12	11.2µM*	43.5	?	-55.0%	-37.0%
Cc1cccc(-c2nc(CN3CCCC(C(=O)NCCc4ccc(Cl)cc4)C3)c(C)o2)c1 (stereo unspecified)	-23.1%	/	?	-21.2%	?
O=C(c1ccc(Cl)cc1)C1C2C(=O)N(c3ccccc3)C(=O)C2C2CCCN21 (stereo unspecified)	16.5%	37.6	i	17.6%	-1.7%
SMILES	TGFb inhibitor	IL-1B inflam inh	S2 tox	HepG2 tox	ATXN2 expr inh
O=C1CCC(c2ccccc2)c2ccccc21 (stereo unspecified)	-14.2%	0.0	i	-2.5%	-23.2%
COc1ccccc1CNC(=O)CC(c1ccc(C)cc1)N1Cc2ccccc2C1=O (stereo unspecified)	38.6%	/	i	2.5%	-18.7%
CCn1c2ccccc2c2nnc(SCCN3CCOCC3)nc21	0.2%	12.4	i	-22.1%	/
O=C(NCCc1nnc2n1CCN(Cc1ccc(F)cc1)CC2)c1ccc(F)cc1	/	/	i	/	/
O=[N+]([O-])c1ccc(CNc2ccc(F)cc2)s1	-21.8%	-85.0*	?	-15.3%	0.0%
CCCC(=O)NC(c1ccc(N(C)C)cc1)c1ccc2cccnc2c1O (stereo unspecified)	2.51µM*	172.1	i	-52.0%	?
CC1CC=CC2C1C(=O)N(Cc1ccccc1)C2c1ccc(Br)cc1F (stereo unspecified)	-19.5%	/	/	-3.8%	/
Cc1c(C(=O)N2CCC(Cc3ccccc3)CC2)cccc1[N+](=O)[O-]	?	-104.1*	i	-13.9%	-18.8%
Cc1ccc(C(=O)Nc2ccc(CN3CCN(C)CC3)c(C(F)(F)F)c2)cc1C#Cc1cnc2cccnn12	/	/	/	/	19.3µM*
O=C(Nc1cccc(S(=O)(=O)C(F)F)c1)c1ccc(Cl)c(S(=O)(=O)N2CCOCC2)c1	?	-62.6*	?	-36.1%	?
COC(=O)c1ccccc1-c1cc(C)cc2c1OC(CNC(=O)c1cnc(C)cn1)C2 (stereo unspecified)	/	/	i	/	/
CC(=O)N1CCC[C@H]1C(=O)N1CCc2c(cnc(C)c2CNC(=O)/C=C/c2cccs2)C1	/	/	i	/	/
O=C(CCS(=O)(=O)c1ccccc1)Nc1nc2cc3c(cc2s1)OCO3	?	-51.7*	i	14.4%	18.7%
